Laboratory results: PubChem BioAssay (EPA / NIEHS)
Activity calls are given as the source filed them. How the source made its calls: active means hit-call score of the fitted dose curve at least 0.9, where 1 is the maximum; inactive means score below 0.9.

Experiments:
[1] = read-out: Transforming growth factor beta 1 (TGFb1), TGFB1 (gene 7040); test: BSK_KF3CT_TGFb1: BioMAP Diversity Plus: KF3CT Assay for Transforming growth factor beta 1 (TGFb1) Biomarker Activity (AID 2283072); conditions: primary human keratinocytes with fibroblasts; actives raise or lower the signal
Method in brief: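 Human keratinocyte plus foreskin fibroblast primary co-culture, dosed with chemical for 24 h. TGF-b1 quantified by ELISA. Activity fitted bidirectionally against DMSO negative control as baseline.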

[2] = read-out: Matrix Metallopeptidase 9 (MMP9), MMP9 (gene 4318); test: BSK_KF3CT_MMP9: BioMAP Diversity Plus: KF3CT Assay for Matrix Metallopeptidase 9 (MMP9) Biomarker Activity (AID 2283074); conditions: primary human keratinocytes with fibroblasts; actives raise or lower the signal;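 on AC50: MMP9 protein level quantified by ELISA in the co-culture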
Method in brief: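 Human keratinocyte and foreskin fibroblast co-culture exposed to chemicals for 24 h; MMP9 biomarker measured by ELISA, bidirectional fitting relative to DMSO; cytotoxicity tracked by SRB total protein staining in parallel cultures.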

[3] = read-out: urokinase plasminogen activator (uPA), PLAU (gene 5328); test: BSK_KF3CT_uPA: BioMAP Diversity Plus: KF3CT Assay for urokinase plasminogen activator (uPA) Biomarker Activity (AID 2283075); conditions: primary human keratinocytes with fibroblasts; actives raise or lower the signal
Method in brief: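 Primary human keratinocyte/foreskin fibroblast co-culture exposed to chemical; uPA measured by ELISA at 24 h. Bidirectional fit versus DMSO, with parallel SRB total-protein staining for cytotoxicity.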

CD40, CD40 (gene 958) [4] = test: BSK_LPS_CD40: BioMAP Diversity Plus: LPS Assay for CD40 Biomarker Activity (AID 2283076); conditions: primary human HUVEC with PBMC; actives raise or lower the signal
Method in brief: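 Using a multiplexed primary human co-culture (umbilical vein endothelium plus PBMC), CD40 was read by ELISA 24 h after dosing, with cytotoxicity tracked by sulforhodamine B staining of parallel cultures and activity fitted bidirectionally versus DMSO.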

[5] = read-out: E-selectin (Homo sapiens) (UniProt P16581); test: BSK_LPS_Eselectin: BioMAP Diversity Plus: LPS Assay for Eselectin Biomarker Activity (AID 2283077); conditions: primary human HUVEC with PBMC; actives raise or lower the signal
Method in brief: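 Dose chemical onto LPS-driven HUVEC/PBMC co-culture; after 24 h, run ELISA for E-selectin; fit up- and down-going responses relative to DMSO control.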

[6] = read-out: Interleukin-8 (IL8), CXCL8 (gene 3576); test: BSK_LPS_IL8: BioMAP Diversity Plus: LPS Assay for Interleukin-8 (IL8) Biomarker Activity (AID 2283078); conditions: primary human HUVEC with PBMC; actives raise or lower the signal
Method in brief: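 In this LPS system, chemical-treated human umbilical vein endothelium/PBMC co-cultures were harvested at 24 h for IL-8 ELISA.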

[7] = BSK_LPS_SRB: Viability Assessment in the BioMAP Diversity Plus: LPS Assay (AID 2283079); conditions: primary human HUVEC with PBMC;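 further: total protein by sulforhodamine B absorbance as a cytotoxicity measure; measured one day after compound addition; fitted in both directions against DMSO so loss or gain of signal counts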
Method in brief: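 Cytotoxicity endpoint in human endothelial–PBMC co-culture: 24 h exposure, then SRB (0.1%) staining, 560 nm read.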

[8] = read-out: Interleukin-1 alpha (IL1a), IL1A (gene 3552); test: BSK_LPS_IL1a: BioMAP Diversity Plus: LPS Assay for Interleukin-1 alpha (IL1a) Biomarker Activity (AID 2283080); conditions: primary human HUVEC with PBMC; actives raise or lower the signal
Method in brief: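 Primary human HUVEC and PBMC co-culture stimulated with LPS is dosed and harvested at 24 h. Both increases and decreases in ELISA-measured IL-1a are scored relative to DMSO.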

[9] = read-out: Monocyte Chemoattractant Protein-1 (MCP1), CCL2 (gene 6347); test: BSK_LPS_MCP1: BioMAP Diversity Plus: LPS Assay for Monocyte Chemoattractant Protein-1 (MCP1) Biomarker Activity (AID 2283081); conditions: primary human HUVEC with PBMC; actives raise or lower the signal;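 on AC50: secreted MCP-1 protein quantified by ELISA in culture supernatant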
Method in brief: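 Values derive from bidirectional fitting against DMSO of ELISA-measured MCP-1 in a human primary endothelial and mononuclear cell co-culture, 24 h after chemical addition under LPS activation.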

[10] = read-out: Macrophage colony-stimulating factor (MCSF), CSF1 (gene 1435); test: BSK_LPS_MCSF: BioMAP Diversity Plus: LPS Assay for Macrophage colony-stimulating factor (MCSF) Biomarker Activity (AID 2283083); conditions: primary human HUVEC with PBMC; actives raise or lower the signal
Method in brief: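 Bidirectional fit versus DMSO of ELISA-measured M-CSF in co-cultured human umbilical vein endothelial cells and PBMC, sampled 24 h after dosing.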

[11] = read-out: Tissue Factor, F3 (gene 2152); test: BSK_LPS_TissueFactor: BioMAP Diversity Plus: LPS Assay for Tissue Factor Biomarker Activity (AID 2283084); conditions: primary human HUVEC with PBMC; actives raise or lower the signal
Method in brief: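 Read-out: CD142 ELISA, 24 h. System: LPS-driven human endothelial/PBMC co-culture. Analysis: up- or down-signal fitted against DMSO.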

[12] = read-out: Tumor necrosis factor (Homo sapiens) (UniProt P01375); test: BSK_LPS_TNFa: BioMAP Diversity Plus: LPS Assay for Tumour Necrosis Factor alpha (TNFa) Biomarker Activity (AID 2283085); conditions: primary human HUVEC with PBMC; actives raise or lower the signal
Method in brief: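 Human umbilical vein endothelial cells co-cultured with PBMC were exposed to test chemical and TNFa measured by ELISA 24 h after dosing. Bidirectional curve fitting was done relative to DMSO as negative control and baseline.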

[13] = read-out: Vascular cell adhesion molecule 1 (VCAM1), VCAM1 (gene 7412); test: BSK_LPS_VCAM1: BioMAP Diversity Plus: LPS Assay for Vascular cell adhesion molecule 1 (VCAM1) Biomarker Activity (AID 2283086); conditions: primary human HUVEC with PBMC; actives raise or lower the signal
Method in brief: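 Human umbilical vein endothelial cells co-cultured with peripheral blood mononuclear cells under LPS stimulation were exposed to test chemical for 24 h. VCAM-1 levels were then measured by ELISA, with bidirectional curve fitting relative to DMSO as negative control and baseline.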

CD38, CD38 (gene 952) = test: BSK_SAg_CD38: BioMAP Diversity Plus: SAg Assay for CD38 Biomarker Activity (AID 2283087); conditions: primary human HUVEC with PBMC; actives raise or lower the signal
Method in brief: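 Fluorescence ELISA of cell-surface CD38 served as the read-out, with either increase or decrease fitted against DMSO controls. Cells were a human umbilical vein endothelium plus PBMC co-culture under SEB/TSST-1 stimulation, measured 24 h after dosing.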

CD40, CD40 (gene 958) [14] = test: BSK_SAg_CD40: BioMAP Diversity Plus: SAg Assay for CD40 Biomarker Activity (AID 2283088); conditions: primary human HUVEC with PBMC; actives raise or lower the signal
Method in brief: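 Endpoint derived by fitting increases or decreases versus DMSO controls. CD40 is detected by fluorescence ELISA in a human vascular co-culture of endothelium and PBMC at 24 h.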

CD69, CD69 (gene 969) = test: BSK_SAg_CD69: BioMAP Diversity Plus: SAg Assay for CD69 Biomarker Activity (AID 2283089); conditions: primary human HUVEC with PBMC; actives raise or lower the signal;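 on AC50: cell surface CD69 protein quantified by ELISA with fluorescence detection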
Method in brief: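 ELISA, fluorescence read-out: CD69 on human umbilical vein endothelial cell + PBMC co-culture, 24 h post-dosing. Gain or loss of signal fitted bidirectionally against DMSO baseline.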

[15] = read-out: Monocyte Chemoattractant Protein-1 (MCP1), CCL2 (gene 6347); test: BSK_SAg_MCP1: BioMAP Diversity Plus: SAg Assay for Monocyte Chemoattractant Protein-1 (MCP1) Biomarker Activity (AID 2283090); conditions: primary human HUVEC with PBMC; actives raise or lower the signal
Method in brief: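 MCP-1 levels in the endothelial–PBMC SAg co-culture were quantified by ELISA at 24 h post-dosing; both increases and decreases versus DMSO scored. Cytotoxicity monitored by SRB total protein in parallel cultures.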

[16] = read-out: E-selectin (Homo sapiens) (UniProt P16581); test: BSK_SAg_Eselectin: BioMAP Diversity Plus: SAg Assay for Eselectin Biomarker Activity (AID 2283091); conditions: primary human HUVEC with PBMC; actives raise or lower the signal
Method in brief: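 Endpoint values derive from bidirectional fitting relative to DMSO, using ELISA-measured E-selectin in a human vascular co-culture (umbilical vein endothelium plus PBMC) sampled 24 h after dosing.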

[17] = read-out: C-C motif chemokine 2 (Homo sapiens) (UniProt P13500); test: BSK_KF3CT_MCP1: BioMAP Diversity Plus: KF3CT Assay for Monocyte Chemoattractant Protein 1 (MCP1/CCL2) Biomarker Activity (AID 2283073); conditions: primary human keratinocytes with fibroblasts; actives raise or lower the signal
Method in brief: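 Biomarker MCP-1 is measured by ELISA in primary human keratinocytes co-cultured with foreskin fibroblasts, 24 h after chemical treatment; DMSO serves as the negative control and activity baseline.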

[18] = BSK_LPS_PGE2: BioMAP Diversity Plus: LPS Assay for Prostaglandin E2 (PGE2) Biomarker Activity (AID 2283082); conditions: primary human HUVEC with PBMC; actives raise or lower the signal
Method in brief: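 HUVEC plus PBMC co-culture stimulated with LPS; secreted PGE2 quantified by ELISA 24 h after chemical dosing. Activity fitted bidirectionally against DMSO as negative control and baseline; parallel SRB total-protein staining served as cytotoxicity check.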

Measured: AC50

Sequence of Tumor necrosis factor (Homo sapiens) (P01375 whole entry, looked up): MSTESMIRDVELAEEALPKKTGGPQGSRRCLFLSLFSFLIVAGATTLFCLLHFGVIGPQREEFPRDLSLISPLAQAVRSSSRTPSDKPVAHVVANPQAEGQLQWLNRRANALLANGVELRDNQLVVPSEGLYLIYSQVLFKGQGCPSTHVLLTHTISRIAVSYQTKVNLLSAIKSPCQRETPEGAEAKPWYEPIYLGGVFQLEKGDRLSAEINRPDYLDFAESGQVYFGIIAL
Sequence of E-selectin (Homo sapiens) (P16581 whole entry, looked up): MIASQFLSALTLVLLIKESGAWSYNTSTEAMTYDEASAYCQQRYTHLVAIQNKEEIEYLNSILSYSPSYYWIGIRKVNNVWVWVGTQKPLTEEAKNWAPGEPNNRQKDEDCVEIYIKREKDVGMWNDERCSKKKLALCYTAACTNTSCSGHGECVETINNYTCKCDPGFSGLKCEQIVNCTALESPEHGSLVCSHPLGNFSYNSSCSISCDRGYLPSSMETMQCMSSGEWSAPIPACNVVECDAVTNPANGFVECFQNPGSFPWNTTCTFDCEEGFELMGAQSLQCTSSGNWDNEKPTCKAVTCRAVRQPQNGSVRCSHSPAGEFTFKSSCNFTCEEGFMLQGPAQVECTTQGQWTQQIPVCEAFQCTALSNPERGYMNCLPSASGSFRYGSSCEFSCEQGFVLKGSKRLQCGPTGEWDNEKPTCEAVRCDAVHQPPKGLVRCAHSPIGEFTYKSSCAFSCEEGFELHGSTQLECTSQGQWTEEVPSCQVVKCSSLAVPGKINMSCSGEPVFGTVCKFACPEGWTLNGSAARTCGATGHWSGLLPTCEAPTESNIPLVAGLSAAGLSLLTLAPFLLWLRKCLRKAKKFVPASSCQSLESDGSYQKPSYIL

c1ccc(Oc2ccccc2)cc1
active: [1] 20 µM | [2] 20 µM | [3] 20 µM
not listed: [17] | [18]
inactive: all other assays above

CCCCN(CCCC)C(=O)N(CCCC)CCCC
inactive: [6] | CD38, CD38 (gene 952)
active: [1] 5.42 µM | [17] 4.75 µM | [2] 10.3 µM | [3] 7.68 µM | CD40, CD40 (gene 958) [4] 20 µM | [5] 20 µM | [7] 30.2 µM | [8] 20 µM | [9] 20 µM | [10] 20 µM | [11] 20 µM | [12] 9.7 µM | [13] 24.7 µM | CD40, CD40 (gene 958) [14] 20 µM | CD69, CD69 (gene 969) 11.2 µM | [15] 20 µM | [16] 9.94 µM

C=C(C)[C@H]1CC=C(C)C(=O)C1
not listed: [17] | [18]
inactive: all other assays above

CS(=O)(=O)c1ccc(C2=C(c3ccccc3)C(=O)OC2)cc1
active: [7] 1.98 µM
not listed: [17]
inactive: all other assays above

O=C1c2ccccc2C(=O)c2c(O)ccc(O)c21
active: [11] 3.52 µM | [12] 1.21 µM | CD38, CD38 (gene 952) 13.1 µM | [16] 1.21 µM
not listed: [18]
inactive: all other assays above

COc1ccc(CCN2CCC(Nc3nc4ccccc4n3Cc3ccc(F)cc3)CC2)cc1
active: [2] 5 µM | [7] 5 µM | CD38, CD38 (gene 952) 5 µM | CD69, CD69 (gene 969) 5 µM
not listed: [17] | [18]
inactive: all other assays above

CCC(C)c1cc([N+](=O)[O-])cc([N+](=O)[O-])c1OC(=O)OC(C)C (stereo not drawn)
active: [1] 20 µM | [2] 20 µM | [3] 20 µM | CD40, CD40 (gene 958) [4] 7.3 µM | [5] 15 µM | [6] 29.7 µM | [7] 11.9 µM | [8] 29.5 µM | [9] 14.3 µM | [10] 14 µM | [11] 16.2 µM | [12] 31.8 µM | [13] 16.8 µM | CD38, CD38 (gene 952) 10.8 µM | CD40, CD40 (gene 958) [14] 9.34 µM | CD69, CD69 (gene 969) 8.7 µM | [15] 12.2 µM | [16] 12.2 µM

CC1(C)C2=CCCC(C)(C)[C@]23CC[C@H]1C3
active: [1] 7.31 µM
not listed: [17] | [18]
inactive: all other assays above

CN(C)C(=S)SC(=S)N(C)C
active: [13] 19.9 µM | CD38, CD38 (gene 952) 26.7 µM
inactive: all other assays above

CS(=O)(=O)OCCCCOS(C)(=O)=O
not listed: [17] | [18]
inactive: all other assays above

CCCCCC(C=O)=Cc1ccccc1
active: [2] 34.5 µM | [3] 35.9 µM | CD40, CD40 (gene 958) [4] 33.3 µM | [5] 31.1 µM | [7] 32.8 µM | [8] 34.3 µM | [9] 32.9 µM | [10] 33.3 µM | [13] 30.4 µM
inactive: [1] | [6] | [11] | [12] | CD38, CD38 (gene 952) | CD40, CD40 (gene 958) [14] | CD69, CD69 (gene 969) | [15] | [16]
